Measurements reported in PubChem BioAssay (NCI).
About 83,000 compounds went through this panel and 20% of them were active in at least one assay; those are over-represented in the sample as a whole.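 96-well plates, one dose, 48 hours. Percent growth reported; active if below 10.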 Activity calls are given as the source filed them.

These compounds were tested on HL-60(TB) leukemia (assay: NCI-60 one-dose screen, 48 h (100 = growth as untreated, 0 = no growth, -100 = all killed)). Conditions: 10 µM unless noted.

SMILES	growth
Cc1ccc(Nc2cccc3ccccc23)cc1	96.2% (inactive)
O=c1[nH]c2cc(O)ccc2n2cc3c(F)cccc3c12	25.5% (inactive)
COc1cc(/C=C/c2cc(O)c3cc(C(C)=O)c(=O)oc3c2)cc2c1O[C@]1(C)CC[C@@H](O)C(C)(C)[C@H]1C2	4.64% (active)
COc1ccc(C(=O)c2cc3c(N)c(C(=O)Nc4ccc(Cl)cc4)sc3nc2C)cc1	62.9% (inactive)
Cc1ccc2nc(NC(=O)CSc3nc(Cl)c(C#N)c(-c4ccccc4)n3)sc2c1	94.9% (inactive)
Oc1ccccc1/C=N\NC(=S)Nc1ccc(F)cc1	-10.3% (active)
C[C@@H]1CC[C@@]2(OC1)O[C@H]1C[C@H]3[C@@H]4CC=C5C[C@@H](O[C@@H]6O[C@H](CO)[C@@H](O[C@@H]7O[C@@H](CO)[C@H](O)[C@H]7O)[C@H](O)[C@H]6O[C@@H]6O[C@@H](C)[C@H](O)[C@@H](O)[C@H]6O)CC[C@]5(C)[C@H]4CC[C@]3(C)[C@H]1[C@@H]2C	-84.1% (active)
O=c1cc2oc3cc(O)c(O)cc3c(-c3ccccc3O)c-2cc1O	103% (inactive)
Cc1ccc(Nc2cc(N)nc(N)n2)cc1	99.6% (inactive)
CCCCCCCCCCCCCCCCCCSC(=N)N	46% (inactive)
CC(C)OP(=O)(OC(C)C)c1ncc(-c2ccc(C(F)(F)F)cc2)c(NC2CCCCCC2)n1	-43.9% [33.3 µM] (active)
NC(N)=N/N=C/c1ccc([N+](=O)[O-])o1	76.1% (inactive)
C=CN(C)S(C)(=O)=O	5.83% (active)
COC1=C(OC)C(=O)C(CCCCCCCCCCO)=C(C)C1=O	76.8% (inactive)
CN(C)CC(C)(C)C(=O)/C=C/c1ccccc1	-15.3% [25 µM] (active)
CCSCC1CC(O)(c2ccccc2)C(c2ccccc2)C(c2ccc(F)cc2)O1 (stereo not given)	-12.5% (active)
COc1ccc(-c2nc3sccn3c2/C=C/C(=O)c2cc(OC)c(OC)c(OC)c2)cc1	56.5% (inactive)
O=[N+]([O-])c1cccc2nsnc12	104% (inactive)
O=C(N/N=C/c1ccc(O)cc1O)c1cccnc1	-17.2% (active)
Cc1ccc(C2(C)NC(=O)N(CC(=O)Nc3cccc(C)c3)C2=O)cc1 (stereo not given)	103% (inactive)

SMILES	growth
CCCCCCCCCCCCc1ccc(C(=O)/C=C/C(=O)O)cc1	26.6% (inactive)
COc1ccc(S(=O)(=O)N2CCN(C)CC2)cc1NC(=O)c1[nH]c(C)c2c1CCCCC2=O	8.16% (active)
OCCN1CCN(c2nc(Nc3ccc(-c4nc5ccccc5[nH]4)cc3)c3cn[nH]c3n2)CC1	-65.8% (active)
O=c1cc(-c2ccccc2)[nH]c2c1CCCC2	19.1% (inactive)
CC[C@H](Nc1nc(N)nc(C)c1C#N)c1nc2cccc(NCc3ccc(C(=O)NO)cc3)c2c(=O)n1-c1ccccc1	2.45% (active)
CCCCOc1nc2ccccc2cc1C1CNC(=O)c2ccccc2N1 (stereo not given)	-8.72% (active)
COc1ccc(NC(=O)c2ccc(Nc3ncnc4[nH]c(C)c(C)c34)cc2)cc1	89.1% (inactive)
CCN=C1C=CC(=C(c2ccc(N(CC)CC)cc2)c2ccc(N(CC)CC)cc2)c2ccccc21	-31.1% (active)
Cn1cc(-c2csc(-c3cn(C)c4ccc(Br)cc34)n2)c2cnccc21	-58.4% (active)
N#CCNc1ccc(C(=O)O)cc1	99.2% (inactive)
Cc1ccc(-c2nc(N3CCN(C(=O)Nc4ccc(Cl)c(C(F)(F)F)c4)CC3)c3ccccc3n2)cc1	98.9% (inactive)
CCC1CCc2nc3sc(C(=O)Nc4cccc(F)c4)c(N)c3cc2C1 (stereo not given)	23% (inactive)
COc1ccc(/C=C/c2cccc[n+]2C)cc1	105% (inactive)
CC1CCC2(OC1)OC1CC3C4CC=C5CC(O)CCC5(C)C4CCC3(C)C1C2C (stereo not given)	91.9% (inactive)
Cc1ccnc2c(NC(C)CCCN)cc(O)c(O)c12 (stereo not given)	7.56% (active)
CN(Cc1ccccc1)c1ccc(SC#N)cc1	17.5% (inactive)
CC1=NC2=Nn3c(c4cnn(-c5ccccc5)c4n/c3=N\N)NN2C(c2ccccc2)=C1	106% (inactive)
c1ccc2c(c1)Nc1ccncc1S2	132% (inactive)
O=c1ccc2ccc(OCCN3CCCCC3)cc2o1	-28% (active)
O=C(Cc1ccc(/C=C/C(=O)c2ncc[nH]2)cc1)Nc1ccc(Cl)cc1	-14.5% (active)
